{"source": "PubChem BioAssay (EPA / NIEHS)", "note": "Records with an inconclusive call do not appear. The source made the active and inactive calls. Rule for the calls: active = hit-call score of the fitted dose curve at least 0.9, where 1 is the maximum; inconclusive = response in the unintended direction; inactive = score below 0.9.", "data": [{"biological_target": "THRB (gene 7068) (UniProt P10828)", "sequence (P10828 whole entry, looked up)": "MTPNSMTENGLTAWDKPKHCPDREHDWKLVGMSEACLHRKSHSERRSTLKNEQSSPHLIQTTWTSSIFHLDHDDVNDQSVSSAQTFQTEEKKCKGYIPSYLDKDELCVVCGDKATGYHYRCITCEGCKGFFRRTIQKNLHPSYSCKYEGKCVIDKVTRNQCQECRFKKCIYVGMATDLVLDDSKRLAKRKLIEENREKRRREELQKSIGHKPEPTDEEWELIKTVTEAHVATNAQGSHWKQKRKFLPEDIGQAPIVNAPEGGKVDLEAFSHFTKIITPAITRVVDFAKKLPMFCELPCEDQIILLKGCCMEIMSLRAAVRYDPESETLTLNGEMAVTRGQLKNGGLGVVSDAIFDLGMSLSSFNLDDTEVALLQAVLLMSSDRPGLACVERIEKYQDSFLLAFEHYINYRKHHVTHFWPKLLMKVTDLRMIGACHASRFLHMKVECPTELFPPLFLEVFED", "test": "TOX21_TRB_COA_Antagonist_Followup_ratio: Tox21 Thyroid Hormone Receptor beta Antagonism through Coactivator Recruitment Follow-Up Assay, Ratio (AID 2283967)", "from_the_text": "TOX21_TRb_COA_Antagonist_Followup is a secondary assay for specificity for the TOX21_TR_GH3_LUC_Agonist assay. The LanthaScreen TR-FRET TR coactivator assay kits were used to determine TR activity in a cell-free functional assay. A time-resolved fluorescence resonance energy transfer (TR-FRET) signal was indicative of coactivator (SRC-2) recruitment.TOX21_TRB_COA_Antagonist_Followup_ratio is assay component calculated in the TOX21_TRB_COA_Antagonist_Followup assay. The TR-FRET ratio of acceptor emission (ch2) to donor emission (ch1) is indicative of the resonance energy transfer to the fluorescein tag on the coactivator peptide following recruitment to the receptor.Data from the assay component TOX21_TRB_COA_Antagonist_Followup_ratio was analyzed into 1 assay endpoint. This assay endpoint, TOX21_TRB_COA_Antagonist_Followup_ratio, was analyzed in the positive analysis fitting direction relative to DMSO as the negative control and baseline of activity. Using a type of inducible reporter, loss-of-signal activity can be used to understand changes in the reporter gene as they relate to the gene THRB. Furthermore, this assay endpoint can be referred to as a primary readout, because this assay has produced multiple assay endpoints and this ratio serves a reporter gene function to understand target activity. To generalize the intended target to other relatable targets, this assay endpoint is annotated to the nuclear receptor intended target family, where the subfamily is non-steroidal.\nCell Media Required: Growth (90% DMEM/F-12, 10% Fetal Bovine Calf Serum, 100U/ml Penicillin, 100 ug/ml Streptomycin), Assay (10ng/mL sodium selenite, 10 ug/mL humanapo-transferrin, 10 uM ethanolamine, 10 ug/mL insulin, 500 ug/mL bovine serum albumin (BSA))Assay Protocol: 4 uL mixture of the receptor LBDs expressed as glutathione S-transferase (GST) fusion proteins (2.5 nM for TRa and 5.0 nM for TRb) and BSA (0.10%; Sigma-Aldrich) were incubated with 23 nL of control or test compound. A time-resolved fluorescence resonance energy transfer(TR-FRET) signal was indicative of coactivator recruitment using a 2 uL mixture of fluoresce in-labeled SRC-2 peptide (200 nM) and terbium-labeled anti-GST antibody (2nM), which transferred resonance energy to the fluorescein tag on the coactivator peptide following recruitment to the receptor. Fluorescence emission ratios (520:495 nm) were collected by an Envision plate reader (excitation at 340 nm and emissions at 495 and 520 nm), and the measured values were normalized to 0% activity using DMSO-only wells and 100 activity using T3 control wells.", "values": [{"smiles": "C[C@]12CC[C@H]3[C@@H](CCC4=C(Cl)C(=O)CC[C@@]43C)[C@@H]1CC[C@@H]2O", "outcome": "inactive"}, {"smiles": "COC1=CC(=O)O[C@@H](/C=C/c2ccc3c(c2)OCO3)C1", "outcome": "inactive"}, {"smiles": "CCC(COC(=O)c1cc(OC)c(OC)c(OC)c1)(c1ccccc1)N(C)C", "note": "(stereo unspecified)", "outcome": "inactive"}, {"smiles": "CC[C@]1(O)CC[C@H]2[C@@H]3CCC4=CCCC[C@@H]4[C@H]3CC[C@@]21C", "outcome": "inactive"}, {"smiles": "COc1cc([C@@H]2c3cc4c(cc3[C@@H](O)[C@H]3COC(=O)[C@H]23)OCO4)cc(OC)c1O", "outcome": "inactive"}, {"smiles": "CC[C@H]1C[C@H]2[C@@H]3CCC4=CC(=O)CC[C@@H]4[C@H]3CC[C@]2(C)[C@H]1O", "outcome": "inactive"}, {"smiles": "CCN(CC)CCO[C@H]1CC[C@@]2(C)C(=CC[C@@H]3[C@@H]2CC[C@]2(C)C(=O)CC[C@@H]32)C1", "outcome": "inactive"}, {"smiles": "CN1C(=O)[C@@H](NC(=O)c2cc3ccccc3[nH]2)N=C(c2ccccc2)c2ccccc21", "outcome": "inactive"}, {"smiles": "O=c1oc2ccccc2c(O)c1Cc1c(O)c2ccccc2oc1=O", "outcome": "inactive"}, {"smiles": "C=CC[C@]1(O)CC[C@H]2[C@@H]3CCC4=CC(=O)CCC4=C3C=C[C@@]21C", "outcome": "inactive"}, {"smiles": "CC(=O)[C@H]1CC[C@H]2[C@@H]3CC[C@@H]4C[C@H](O)CC[C@]4(C)[C@H]3CC[C@]12C", "outcome": "inactive"}]}]}
